Bioassay records deposited in PubChem BioAssay by several laboratories.
aDG glyco act = alpha-DG glycosylation activation. actives 0.22% (n = 360,000). Pro5-aDG cells, alpha-DG glycosylation AlphaScreen (IIH6); 0% Pro5, 100% B10-LARGE cell signal. activation, % at 10 µM;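 active = activation of at least 8% versus controls, or a plate z-score of at least 8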;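 also: Pro5 are CHO cells carrying HIG-tagged alpha-DG that lacks glycosylation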
FAS TE block = inhibitors of human fatty acid synthase thioesterase domain; AID 602261; actives 0.67% (n = 360,000); recombinant FAS-TE, OMFH fluorogenic substrate, fluorescence endpoint; P49327; inhibition, % at 15 µM;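 active = compounds whose normalised, plate-corrected inhibition of enzyme fluorescence in the single-dose primary screen is 50% or more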
MIN6 prolif-1 = MIN6 beta-cell proliferation induction; AID 2380; proliferation, % at 10 µM; MIN6 cells proliferation, ATPlite luminescence, 48 h; cells starved in 0.2% serum; 100% = growth in 10% serum; actives 0.29% (n = 330,000);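 active = compounds whose signal lies at least 3.5 SD above the mean of all wells on their plate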
m-calpain inh = inhibitors of pig calpain II. AID 1236. purified calpain II, fluorogenic peptide substrate, 30 min. actives 0.37% (n = 220,000). inhibition, % at 16 µM;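 active = inhibition above about 50%, limit read from the data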
Cardio protect = modulators protecting cardiomyocytes from myocardial damage; H9c2 cardiomyocytes, H2O2 injury protection, ATPLite, 2 h; protection from H2O2 cell death, % at 20 µM; actives 0.63% (n = 360,000);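 active = compounds giving at least 50% protection of heart cells from peroxide-induced death in the single-dose screen, raw or plate-pattern-corrected value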
H9c2 TAG inh = inhibitors of triacylglycerol accumulation. H9c2 cells, Nile Red lipid (TAG) fluorescence; cells loaded with 200 µM oleic acid. actives 0.66% (n = 230,000). inhibition, % at 12.5 µM;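 active = pattern-corrected inhibition of lipid staining of at least 50% with the nuclear-stain viability signal not falling by more than 50%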
MIN6 prolif-2 = MIN6 beta-cell replication induction, confirmed. 920 tested, under 10 active. shares compounds with MIN6 prolif-1. proliferation increase, % at 50 µM. MIN6 beta-cell proliferation, ATPlite luminescence, 48 h; cells kept in 0.2% serum; scaled between 0.2% and 10% serum;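 active = proliferation increase above 40% at any of the four tested concentrations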
A number is an active result; n = inactive; x = not tested or not shown. Sampled rows, rich in hits. Any-hit rate of the full collection: about 2.3%.

SMILES | aDG glyco act | FAS TE block | MIN6 prolif-1 | m-calpain inh | Cardio protect | H9c2 TAG inh | MIN6 prolif-2
C[C@H](CO)N1C[C@H](C)[C@@H](CN(C)C(=O)c2ccccc2)OCc2cn(nn2)CCCC1=O | n | n | x | x | n | n | x
Cn1cc(C(=O)Nc2ccccn2)c(=O)c2ccccc21 | n | n | n | x | n | x | x
O=c1cc(CN2CCN(c3ccccc3F)CC2)c2ccccc2o1 | n | n | x | x | n | x | x
CNC(=O)Cn1nc(-c2ccc(C)cc2)c2ccccc2c1=O | n | n | n | x | n | x | x
COc1ccc(CCNC(=O)CCN2C(=O)c3cccc4cccc(c34)C2=O)cc1OC | n | n | 7.9 | n | n | x | n
Cc1ccc(OCCCC(=O)ON=C(N)c2ccccc2C)cc1 | n | n | n | x | n | n | x
CCOc1ncccc1C(=O)OC(C)C(=O)Nc1ccc(N2CCOCC2)cc1 (centres undefined) | n | n | 10 | x | n | n | n
Cc1nnsc1C(=O)NC(=O)Nc1ccc(F)c(Cl)c1 | n | n | 5.9 | n | n | n | n
CCCCCOC(=O)Cn1c(N2CCCCCC2)nc2c1c(=O)[nH]c(=O)n2C | n | n | 9.2 | n | n | x | n
CCOCCN1CCN(c2c(C)c(C)nc3cc(-c4cc(OC)cc(OC)c4)nn23)CC1 | n | n | n | n | n | x | x
CN1CCN(c2nc(C#N)cc(-c3ccccc3)n2)CC1 | n | n | 9.8 | n | n | n | n
COc1ccc(Nc2nc(N(C)c3ccccc3)nc(N)c2[N+](=O)[O-])cc1 | n | n | 10 | x | n | x | n
CN(C)c1nc(N(C)C)nc(N(C#N)CCOc2ccccc2)n1 | n | n | 9.9 | n | n | x | n
COc1ccccc1CCN1CCCC(CN(C)Cc2ccc(OCCO)cc2)C1 (centres undefined) | n | n | 5.8 | x | n | n | n
CC(=O)C1=CCC(c2ccc(Cl)c(Cl)c2)N(S(=O)(=O)c2ccc(C)cc2)C1 (centres undefined) | n | n | x | x | n | x | x
CCOC(=O)c1c(C)[nH]c(C)c1C(=O)COC(=O)c1cccc(S(=O)(=O)NC)c1 | n | n | 11 | n | n | n | n
Cc1c(N=C2NC(=O)/C(=C/c3ccc(O)cc3)S2)c(=O)n(-c2ccccc2)n1C | n | n | 4.4 | n | n | x | n
COc1ccc(-c2noc(COc3ccc4c(c3)OCO4)n2)cc1OC | n | n | 11 | n | n | x | n
CCC(=O)N1N=C(c2ccccc2)CC1c1ccc([N+](=O)[O-])cc1 (centres undefined) | n | n | 7.3 | n | n | x | n
CCc1ccc(C(=O)NNC(=O)CCc2nc3ccccc3c(=O)[nH]2)cc1 | n | n | n | x | n | n | x
C=CCOc1ccc(-c2nc3c(c(=O)[nH]c(=O)n3CCCC)n2C)cc1OC | n | n | 12 | n | n | n | n
CCOc1ccc(-c2nnc3ccc(SCC(=O)N4CCCCC4)nn23)cc1 | n | n | 12.3 | x | n | n | n
CCN(CC)S(=O)(=O)c1ccc(C)c(NC(=S)N2CCN(c3ccccn3)CC2)c1 | n | n | n | x | n | x | x
CCS(=O)(=O)c1ncc(Cl)c(C(=O)Nc2ccc(C)cc2)n1 | n | n | n | x | n | x | x
Cc1nn(-c2ccccc2)c2nc(-c3ccccc3)cc(C(=O)N3CCOCC3)c12 | n | n | n | n | n | n | x
SMILES | aDG glyco act | FAS TE block | MIN6 prolif-1 | m-calpain inh | Cardio protect | H9c2 TAG inh | MIN6 prolif-2
COc1ccc(S(=O)(=O)Cc2ccc(C(=O)NCCc3cc(OC)ccc3OC)o2)cc1 | n | n | 7.5 | n | n | n | n
COc1ccc(CNC(=O)Nc2nc(C(N)CCc3ccccc3)cs2)cc1 (centres undefined) | n | n | x | x | n | n | x
CC(C)CNC(=O)CN(C1CCCCC1)S(=O)(=O)c1ccccc1 | n | n | 9.1 | n | n | n | n
O=[N+]([O-])c1ccc(N2CCOCC2)cc1SCc1ccco1 | n | n | 0.0 | n | n | x | n
CC1(C)CN(c2ccc(C(=O)c3ccccc3)cc2)C1=O | n | n | 7.8 | n | n | n | n
COc1cc(OC)c(OC)cc1CNC(=O)c1cccc(S(=O)(=O)N2CCc3ccccc3C2)c1 | n | n | n | x | n | n | x
O=C(CN(c1ccccc1)S(=O)(=O)c1ccccc1[N+](=O)[O-])Nc1cccnc1 | n | n | 5.5 | x | n | x | n
